What all share (format): functional
For assay [1], the system named is Plasmodium falciparum. Kind of assay: GSK_TCMDC: Inhibition of Plasmodium falciparum 3D7 in whole red blood cells, using parasite LDH activity as an index of growth. Test compounds present at 2uM.
Assay [2] deals with Plasmodium falciparum. Put plainly: GSK_TCMDC: Inhibition of Plasmodium falciparum Dd2 in whole red blood cells, using parasite LDH activity as an index of growth. Test compounds present at 2uM.
The test system of the next assay is HepG2. Kind of assay: GSK_TCMDC: Percent inhibition of human HepG2 cell line. Test compounds present at 10uM.

With `N#Cc1ccc(NC(=O)N2CCCN(CCCCCNC(=O)/C=C/c3ccc(Cl)c(Cl)c3)CC2)cc1`, the Inhibition (as a rule, the drop in the measured response relative to a control, in per cent) in the assay with Plasmodium falciparum [1] was 100%; in the assay on Plasmodium falciparum [2], 4%; in the assay on HepG2 it was 32%.

Regarding `CC1CCCN(Cc2cc(Cl)cc(Cl)c2O)C1` (configuration not stated), the Inhibition in the assay with Plasmodium falciparum [1] was 89%; with Plasmodium falciparum [2], 77%; in the assay on HepG2 it was 22%.

On to `C=CCC(C(=O)Nc1ccnc2ccc(OC)cc12)C1CCN(CCCCCCC)CC1` (configuration not stated), for which the Inhibition with Plasmodium falciparum [1] came out at 86%; in the assay with Plasmodium falciparum [2], 84%; in the assay with HepG2, 20%.

`Cc1ccc(NC(=O)NC2CCN(c3ccnc4ccccc34)C2)cc1.O=C(O)C(F)(F)F` (configuration not stated): the Inhibition with Plasmodium falciparum [1] was determined as 99%; with Plasmodium falciparum [2] it was 48%; with HepG2, 7%.

For the molecule `COc1ccc(Cn2ccc3c4c(N)nc(N)nc4ccc32)cc1`, the figures for the Inhibition in the assay on Plasmodium falciparum [1], in the assay on Plasmodium falciparum [2] and with HepG2 were 100%, 93% and 90%, respectively.

`CN(C)C(=O)CC(=O)NCc1cccc(Cl)c1`: the Inhibition came out at 99% in the assay with Plasmodium falciparum [1], 3% in the assay with Plasmodium falciparum [2] and 4% in the assay with HepG2.

As for `CCOc1ccccc1C(=O)Nc1cccc(-c2nc3ncccn3c2C)c1`, the Inhibition in the assay on Plasmodium falciparum [1] stood at 92%; in the assay on Plasmodium falciparum [2], 88%; in the assay on HepG2, 0%.

Regarding `Cl.O=[N+]([O-])c1ccc(C(O)CNCCc2ccccc2)cc1OCc1ccccc1` (configuration not stated), the Inhibition in the assay on Plasmodium falciparum [1] is given as 94%; in the assay on Plasmodium falciparum [2], 67%; in the assay on HepG2, 0%.

Consider `COc1ccc(C(=O)Nc2ccc(Nc3nc(C)cc(N(C)C)n3)cc2)c(OC)c1`, for which the Inhibition in the assay on Plasmodium falciparum [1] stood at 100%; in the assay on Plasmodium falciparum [2], 72%; with HepG2 it was 34%.

Turning to `CN1CCC(C(=O)Nc2cccc(-c3ccc(-c4nc5cc(F)ccc5[nH]4)cc3)c2)CC1`, the Inhibition in the assay with Plasmodium falciparum [1] is 100%; with Plasmodium falciparum [2] it was 51%; in the assay with HepG2, 12%.

In the case of `Br.CC1(C)NC(N)=NC(=N)N1OCCCc1ccc(Cl)cc1Cl`, the Inhibition worked out at 95% with Plasmodium falciparum [1], 95% in the assay with Plasmodium falciparum [2] and 54% in the assay with HepG2.

Turning to `CCOc1ccc(NC(=O)c2cn3nc(-c4ccc(OCC)cc4)cc3nc2C2CCNCC2)cc1.Cl`, the results for the Inhibition in the assay with Plasmodium falciparum [1], in the assay on Plasmodium falciparum [2] and in the assay with HepG2 were 100%, 39% and 36%, respectively.

With `CCOC(=O)c1ccc(-n2c(C)cc(C=C3SC(=Nc4ccccc4)N(C4CCCC4)C3=O)c2C)cc1`, the values for the Inhibition in the assay on Plasmodium falciparum [1], in the assay with Plasmodium falciparum [2] and with HepG2 were 98%, 61% and 2%, respectively.

On to `Brc1ccsc1-c1nc(NCCC(c2ccccc2)c2ccccc2)no1`, for which the Inhibition in the assay with Plasmodium falciparum [1] was determined as 94%; in the assay on Plasmodium falciparum [2] it was 81%; in the assay with HepG2 it was 17%.

For the molecule `O=C(/C=C/c1ccc(Cl)c(Cl)c1)N1CCC(NCc2ccc3[nH]ccc3c2)CC1`, the Inhibition is 97% in the assay on Plasmodium falciparum [1], 1% in the assay with Plasmodium falciparum [2] and 44% in the assay with HepG2.

For `Cc1cccc2nc(-c3ccc(-c4cccc(CN5CCC(N)C5)c4)s3)[nH]c12.O=C(O)C(F)(F)F` (configuration not stated), the Inhibition in the assay on Plasmodium falciparum [1] was 95%; in the assay on Plasmodium falciparum [2], 78%; in the assay on HepG2, 16%.

As to `COC(=O)Cn1c(C2CCN(CC3CCC(NC(=O)/C=C/c4ccc(Cl)c(Cl)c4)CC3)CC2)nc2ccccc21` (configuration not stated), the values for the Inhibition in the assay on Plasmodium falciparum [1], in the assay with Plasmodium falciparum [2] and in the assay on HepG2 were 95%, 17% and 12%, respectively.

`COc1ccc(NS(=O)(=O)c2cc(NC(=O)Cn3ccccc3=O)ccc2N2CCCCC2)cc1`: the Inhibition in the assay on Plasmodium falciparum [1] is on record as 92%; in the assay with Plasmodium falciparum [2], 83%; with HepG2 it was 20%.

As to `O=C(Nc1ccc(Cl)cc1)Nc1nc2cc([N+](=O)[O-])ccc2[nH]1`, the Inhibition amounted to 100% with Plasmodium falciparum [1], 6% in the assay with Plasmodium falciparum [2] and 0% in the assay on HepG2.

For the molecule `Cc1c(Cn2nc(Cl)c(N3CCNCC3)cc2=O)cccc1NC(=O)Nc1ccc(-c2ccccc2)cc1.O=C(O)C(F)(F)F`, the Inhibition is 80% in the assay with Plasmodium falciparum [1], 29% in the assay on Plasmodium falciparum [2] and 96% in the assay with HepG2.

As for `Cc1c(Br)cc2nc(-c3ccc(C(=O)NC4CCN(Cc5ccccc5)CC4)cc3)[nH]c2c1C`, the figures for the Inhibition in the assay on Plasmodium falciparum [1], in the assay with Plasmodium falciparum [2] and in the assay on HepG2 were 100%, 98% and 4%, respectively.

For the molecule `CCN(CCNC(=O)Nc1cc(C(F)(F)F)cc(C(F)(F)F)c1)c1cccc(C)c1`, the Inhibition in the assay on Plasmodium falciparum [1] is given as 98%; in the assay on Plasmodium falciparum [2], 100%; with HepG2 it was 0%.

Turning to `CN1CCC(N(Cc2ccc(-c3ccc(Cl)cc3)cc2)C(=O)Cn2c(CCc3cccc(F)c3F)cc(=O)c3ccccc32)CC1.O=C(O)C(O)C(O)C(=O)O`, the Inhibition in the assay with Plasmodium falciparum [1] stood at 97%; in the assay with Plasmodium falciparum [2], 88%; with HepG2, 93%.

On to `O=C(Nc1ccc(OC(F)(F)F)cc1)NC1CCN(c2ccnc3ccccc23)CC1.O=C(O)C(F)(F)F`, for which the results for the Inhibition in the assay on Plasmodium falciparum [1], with Plasmodium falciparum [2] and with HepG2 were 100%, 40% and 40%, respectively.

For `COc1c(C2CCN(CCCCNC(=O)c3ccc(-c4ccc(C(F)(F)F)cc4)c(C(=O)OC(C)C)c3)CC2)ccc2c1CCCC2`, the Inhibition is on record as 90% in the assay with Plasmodium falciparum [1], 30% in the assay on Plasmodium falciparum [2] and 24% in the assay on HepG2.

On to `NC(=O)c1ccsc1NC(=O)CNC(c1ccccc1)c1ccc(Cl)cc1` (configuration not stated), for which the Inhibition in the assay on Plasmodium falciparum [1] came to 83%; with Plasmodium falciparum [2] it was 89%; in the assay with HepG2, 25%.

With `O=c1cc(NCCCNCc2cc(Cl)c(Cl)cc2Cl)[nH]c2ccccc12`, the figures for the Inhibition in the assay on Plasmodium falciparum [1], in the assay with Plasmodium falciparum [2] and in the assay with HepG2 were 93%, 20% and 7%, respectively.

Turning to `CC(C)Sc1nc2c(c(=O)n1CCc1ccccc1)C1(CCCCC1)Cc1ccccc1-2`, the Inhibition in the assay with Plasmodium falciparum [1] is recorded as 92%; with Plasmodium falciparum [2] it was 5%; in the assay with HepG2, 8%.

Consider `CCc1c(CCNC/C=C/C=C/CNCCc2ccc(OC)c(OC)c2CC)ccc(OC)c1OC.Cl`, for which the results for the Inhibition with Plasmodium falciparum [1], in the assay with Plasmodium falciparum [2] and in the assay on HepG2 were 100%, 99% and 75%, respectively.

(Values after ChEMBL document CHEMBL1157539, “Thousands of chemical starting points for antimalarial lead identification” (Nature, 2010).)
